Structures are written as SMILES. Inconclusive results are not listed. A call without a number means that no potency is given here. Activity calls are given as the source filed them. Calls follow the shape of the dose curve; as a rule, active = well fitted activation curve with a large enough effect; inconclusive = small, poorly fitted or top-dose-only effect; inactive = no such curve, though single readings can be large or run the other way.
Potency is read from the fitted curve at half-maximal effect.

The nature of this assay: qHTS assay for re-activators of p53 using a Luc reporter: Hit Validation with no p53 Expressed. As to conditions: p53-null cells, luciferase reporter counter-screen; series mostly up to 46.1 µM. In outline:
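Without p53 expression, cells (1000/well, Opti-MEM + 10% FBS) were exposed 24 h at 37 deg C to compounds in a 1:5 series from 10 mM stock (top 46.1 µM in well). Luminescent signal read 10 min after Amplite addition; actives flag unspecific activation.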
Regarding `CC1C(=O)CCN(C(C)(C)C)C1C` (centres undefined), the Potency result was “inactive”. Consider `O=C(NCc1ccco1)c1noc2c1CCCC2`, for which the Potency result was “inactive”. As to `Cc1nnc(SCC(=O)N2CCOCC2)c2ccccc12`, the Potency entry was “inactive”. `CC1CCN(C(=O)c2cc(-c3ccccc3O)on2)CC1`: the Potency entry was “inactive”. As for `O=C(Nc1ccc(-c2nc3cc(Cl)ccc3c(=O)o2)cc1)c1ccco1`, the Potency result is “inactive”. The value for `Cc1ccc(OCC(=O)c2cc(C)n(C)c2C)c([N+](=O)[O-])n1` was “inactive”; that for `CCOC(=O)N(Cc1ccccc1)C(C(=O)O)C(C(=O)O)N(Cc1ccccc1)C(=O)OCC` (centres undefined) was “inactive”. `COC(=O)Cc1n[nH]c(=S)[nH]c1=O`: the Potency result is “inactive”.

On to `Clc1cccc(Cl)c1CSc1nnc2ccccn12`, for which the Potency result is “inactive”.

In the case of `Cc1ccc(-c2nc(-c3cccnc3)no2)c(C)c1`, the Potency result is “inactive”. Consider `Nc1cccc(-c2nc3ccc(C(=O)c4ccccc4)cc3[nH]2)c1`, for which the Potency result was “inactive”.

As for `C=CCNc1nc(-c2cc3ccccc3o2)cs1`, the Potency entry was “inactive”. Regarding `COc1ccc2oc(C(=O)OCC(=O)NCCN3C(=O)CSC3=O)c(C)c2c1`, the Potency entry is “inactive”. As for `Cc1cc(C(=O)N2CCN(c3ccccc3Cl)CC2)c(C)o1`, the entry is “inactive”; as for `Cc1cc(-c2nnc(SCc3ccccn3)o2)no1`, “inactive”; as for `C1=C(CCNc2ncnc3nc[nH]c23)CCCC1`, “inactive”.

`Cc1ccc(S(=O)(=O)c2cn(CC(=O)Nc3ccccc3)c3ccc(F)cc3c2=O)cc1`: the Potency entry was “inactive”. The value for `O=C(COc1ccccc1[N+](=O)[O-])N/N=C/c1cccc(OC(=O)c2ccc3c(c2)OCO3)c1` was “inactive”; that for `Cc1ccc(NC(=O)COc2ccc3c(c2)OCO3)c(Cl)c1` was “inactive”. Take `Cc1cc(C(F)(F)F)c(C#N)c(SCC(=O)Nc2nc3ccccc3s2)n1`: the Potency was 116 nM (active). As for `CC(C)(C)OC(=O)N1CCC(C(=O)Nc2ccc3c(c2)CCC3)CC1`, the entry is “inactive”; as for `Nc1c(C(=O)c2ccc(Cl)cc2)oc2ccccc12`, “inactive”. The value for `Cc1csc2nc(COC(=O)c3cccc(N(C)C)c3)cc(=O)n12` was “inactive”; that for `C=CCNC(=S)N/N=C(\C)c1ccccn1` was “inactive”; that for `O=C(COC(=O)C12CC3CC(CC(O)(C3)C1)C2)Nc1ccc(Br)cc1F` was “inactive”. `Cc1cccc(NC2SC(=O)N(c3ccccc3)C2=O)c1` (centres undefined): the Potency result was “inactive”.

In the case of `O=C(CSc1nnc(-c2ccc3c(c2)OCCO3)o1)N1CCCC1`, the Potency entry is “inactive”.

In the case of `COc1ccnc(CSC(N)=Nc2ccccc2OC)c1`, the Potency entry is “inactive”. In the case of `Cc1nonc1NCn1nnc2ccccc21`, the Potency result is “inactive”. The value for `COc1ccc2nc(NC(=O)Nc3ccccc3OC)sc2c1` was “inactive”; that for `Clc1ccc(OCc2nc(-c3ccccn3)no2)c(Br)c1` was “inactive”.

Regarding `O=C(OCC(=O)N1CCc2ccccc21)c1ccccc1[N+](=O)[O-]`, the Potency entry was “inactive”. `CCOc1cccc(-c2nc3cc(C)ccc3o2)c1`: the Potency result was “inactive”.

Regarding `c1ccc(-c2nnc(-c3ccccn3)nc2NC2CCCCC2)cc1`, the Potency entry is “inactive”. As to `Cc1ccc(C)c(OCC(O)CN2C(C)CCCC2C)c1` (centres undefined), the Potency result was “inactive”. Regarding `COC(=O)CCC(=O)COc1ccccc1C#N`, the Potency result was “inactive”.

For the compound `Oc1c(CN2CCOCC2)cc(COCc2ccccc2)c2cccnc12`, the Potency entry was “inactive”. As to `O=C(CSc1nnc(-c2ccc(F)cc2)c2ccccc12)Nc1ccccc1`, the Potency result is “inactive”. As for `Nc1nc(-c2ccc([N+](=O)[O-])cc2)cs1`, the entry is “inactive”.
